# Most compounds without a hit are left out; they make up all but 14% or so of the library.
# FBPA Giardia inh – qHTS Assay for Inhibitors of Fructose-1,6-bisphosphate Aldolase from Giardia Lamblia | 0.71% of 290,000 active | A8B2U2 | purified Giardia FBPA | Potency, µM (titrated, usually from 59.6 µM), for inactives: at the top dose activity, negative = inhibition, actives largely listed as inhibitors; further: potency means the concentration at half of the fitted maximal effect; on the % scale 0 is the no-effect control and ±100 the full control effect; nearly all actives have a fitted effect of over 55% in size
# Target sequence (A8B2U2 whole entry, looked up): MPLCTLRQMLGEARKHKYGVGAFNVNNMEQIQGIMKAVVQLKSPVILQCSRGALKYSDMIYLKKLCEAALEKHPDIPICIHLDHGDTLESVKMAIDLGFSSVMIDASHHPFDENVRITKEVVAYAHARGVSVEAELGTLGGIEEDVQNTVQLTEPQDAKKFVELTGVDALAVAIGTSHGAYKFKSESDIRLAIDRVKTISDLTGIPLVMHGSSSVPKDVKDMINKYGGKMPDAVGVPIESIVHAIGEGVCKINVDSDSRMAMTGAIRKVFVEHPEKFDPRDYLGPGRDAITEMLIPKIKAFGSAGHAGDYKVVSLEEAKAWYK
#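 40 nM FBPA preincubated 10 min at RT with compound (up to 57.5 uM final), then substrate plus GAPDH/TPI/NAD/arsenate coupling and diaphorase/resazurin added. Fluorescence read after 20 min at RT, 525/598 nm.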
# CHX counter – Cycloheximide Counterscreen for Small Molecule Inhibitors of Shiga Toxin. max response, %. cell reporter, cycloheximide protein synthesis inhibition counterscreen. 12% of 300,000 active; in the data active means max response mostly above about 13%, no sharp cut-off; inactive means mostly below about 14%; further: read at 38.3 µM for the half of the compounds with a filed dose; 0% is about no effect
# Shiga toxin inh – A qHTS for Small Molecule Inhibitors of Shiga Toxin; AID 2315, 2010; 9.2% of 290,000 active; inhibition, % at 38.7 µM; Vero cells, Shiga toxin protein synthesis inhibition reporter; in the data active means inhibition mostly above about 28%, no sharp cut-off; inactive means mostly below about 43%; further: 0% is about no effect
# NS1 inh – qHTS Assay for Inhibitors of Influenza NS1 Protein Function; Potency, µM (top dose mostly 46.1 µM), for the others: top-dose activity, positive = more growth; 0.4% of 270,000 active; AID 2326, 2010; calls by dose curve; further: potency means the concentration at half of the fitted maximal effect; actives are rising curves; nearly all actives have a fitted effect of over 50% in size
#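 Growth recovery, yeast-based: influenza A NS1 expressed in S. cerevisiae causes slow growth, and suppressors are detected by OD600. The parent strain without NS1 is used as positive control.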
# LmPK inh – qHTS Assay for Inhibitors of Leishmania Mexicana Pyruvate Kinase (LmPK). Potency, µM (doses to about 57.5 µM), without a hit: at the top dose activity change, negative = inhibition, hits mostly inhibitors. purified LmPK, Kinase-Glo ATP luminescence, 1 h. 0.37% of 290,000 active. AID 1721, 2009. Q27686; further: potency means the concentration at half of the fitted maximal effect; on the % scale 0 is the no-effect control and ±100 the full control effect
#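 Screened at intermediate enzyme activity to detect both inhibitors and activators: LmPK at 0.1 nM, with a 0.5 nM enzyme column as activation reference. PEP 0.5 mM, ADP 0.1 mM; ATP detected by luminescence after 1 h.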
# * hit, by the source's call; ? = inconclusive; · = no result shown; ! = not active in a repeat; [ ] = remark or other dose. Unless noted, the call rests on the fitted dose curve; in most records, active means well fitted curve in the direction sought with a large enough effect; inconclusive means small, poorly fitted or top-dose-only effect, or another doubt; inactive means no such curve, though single readings can be large; an effect the other way counts as inactive or inconclusive.
SMILES,FBPA Giardia inh,CHX counter,Shiga toxin inh,NS1 inh,LmPK inh
CN(C)c1ccc(/C=N\NC(=O)CC#N)cc1,-2.4%,29.8,34.8*,·,-7.9%
O=C(/C=C/c1cccc(F)c1)Nc1ccc(S(=O)(=O)Nc2ncccn2)cc1,7.4%,-1.5,11.5,-0.3%,2.0%
CSc1ccc(NC(=O)Nc2ccccc2C(N)=O)cc1,-1.9%,67.4*,74.4*,9.6%,-24.3%
COC(=O)N[C@@H](CCc1ccccc1)[C@]1(C(C)=O)CCCC1=O,1.9%,·,·,·,·
Oc1ccccc1-c1cc(C(F)(F)F)[nH]n1,-0.2%,9.8,-5.9,-127.8%,3.6%
COc1cccc2cc(C(=O)N3CCN(c4ncccn4)CC3)c(=O)oc12,-5.2%,14.2*,14.6,3.3%,2.8%
O=C(N/N=C/c1cccs1)c1ccc2ncccc2c1,-6.2%,17.6,46.3*,-6.7%,0.0%
O=C(Nc1ccccn1)c1cccnc1,3.8%,-2.0,12.1,2.4%,-1.8%
O=C(Nc1ccc(Cl)c(Cl)c1)Nc1nc(-c2ccccc2)cs1,5.5%,-2.8,-1.1,-2.1%,2.2%
Cc1cccc(N/N=C/c2ccc(O)c(O)c2O)c1,14.1µM*,0.4,11.6,-2.0%,7.6%
Oc1[nH]c2ccccc2c1C=Nc1ccc2c(c1)OCO2,-6.0%,64.9*,68.0*,-11.2%,-20.2%
Cc1nn(Cc2c(F)c(F)c(F)c(F)c2F)c(C)c1NC(=O)c1ccc(COc2cc(Cl)ccc2Cl)cc1,-0.8%,54.4*,109.2*,11.6%,3.7%
N#C/C(=C\c1ccc[nH]1)C(=O)NCC1CCCO1 (stereo not given),3.0%,25.3*,38.3,-3.6%,0.2%
CCC1(c2ccc(F)cc2)NC(=O)N(CC(=O)Nc2ccc(-c3nc4ccc(C)cc4s3)cc2)C1=O (stereo not given),5.7%,39.5*,106.8*,-33.0%,1.7%
CCS(=O)(=O)Nc1ccc(C2=NN(S(=O)(=O)CC)C(c3cccs3)C2)cc1 (stereo not given),·,-7.2,19.8,17.5%,-9.9%
Cc1ccccc1C(=O)Nc1nnc(-c2ccc(C(C)(C)C)cc2)s1,-0.6%,15.7*,-8.8,11.6%,-0.5%
Cc1cc(SCc2ccccc2C)nc(=O)[nH]1,·,11.2,-3.7,4.8%,-9.3%
Cc1ccc2[nH]c(C(=O)N/N=C/c3ccccc3C(=O)O)c(-c3ccccc3)c2c1,13.5%,-6.0,-2.3,?,-0.7%
Cc1ccc(NC2CCCN(C(=O)c3ccnc(Cl)c3)C2)cc1C (stereo not given),·,-4.3,17.6,-0.2%,10.6%
CC1CCc2sc(C(=O)OCC(=O)NC(N)=O)cc2C1 (stereo not given),5.1%,0.6,11.5,-1.5%,2.0%
COc1cccc(/C=C2\CCC(C3CCCC3)C2=O)c1 (stereo not given),8.6%,51.2*,83.5*,-10.9%,-1.3%
Cc1ccc(C(O)CSc2nnc(-c3ccc4ccccc4c3)n2C)cc1 (stereo not given),0.0%,-2.4,-10.4,-5.7%,1.4%
Cc1ccccc1C(=O)Nc1ccc2c(c1)CCCN2C(=O)c1cccs1,·,10.1,11.1,-24.8%,-17.6%
Nc1nc(Cl)nc2c1ncn2[C@@H]1O[C@H](COP(=O)(O)OP(=O)(O)OP(=O)(O)O)[C@H](O)[C@H]1O,-1.8%,·,·,-6.2%,·
Cn1nnnc1SCc1nc2ccccc2s1,-25.4%,38.0*,94.1*,-4.3%,-14.0%
SMILES,FBPA Giardia inh,CHX counter,Shiga toxin inh,NS1 inh,LmPK inh
N/C(=N\O)c1ccc(NC(=O)c2cccs2)cc1,1.6%,58.4*,109.2*,-23.8%,-18.8%
Cc1c(/C=N/NC(=O)c2ccc(Br)o2)cnn1C,-0.4%,38.5*,57.2*,6.2%,-13.3%
N#Cc1ccccc1CSc1ccc(-c2nc3ccccc3[nH]2)cn1,-0.8%,47.1*,79.5*,23.1%,-16.7%
C/C(CCN1CCCCc2nc(C)c(C)cc21)=N\O[C@@H](C)c1cc(-c2c(C)cc(C)cc2C)no1,-0.6%[12.9 µM],·,·,·,·
Nc1cccc(Oc2ccc3c(c2)C(=O)NC3=O)c1,-8.3%,-2.8,·,-7.7%,-2.1%
O=C(NCC(=O)N1CCCCC1)c1ccc(Br)o1,·,1.3,-22.3,9.7%,-9.9%
CCOC(=O)N1CCN(C(=O)CC(=O)Nc2ccc3nc4n(c(=O)c3c2)CCCCC4)CC1,5.4%,1.4,-12.9,-3.4%,-1.9%
O=C(COc1ncnc2ccccc12)N1CCOCC1,2.8%,-1.5,-16.4,-0.3%,0.7%
O=C1[C@H]2[C@H]3[C@H](O)[C@H](O)C/C(=N/OC[C@@H](O)COCc4ccco4)[C@H]3CC[C@@H]2C(=O)N1C1CCCCC1,2.7%[12.9 µM],·,·,·,·
CN(C)CS/C(N)=N/[C@H](O)C(Cl)(Cl)Cl,·,·,·,1.4%,·
CN(C)C(=O)c1ccc(-c2ccc3ncnc(NCc4cccs4)c3c2)cc1,-6.0%,·,·,·,·
COc1cc(NC2c3ccccc3C(=O)N2c2ccc(C)cn2)cc(OC)c1OC (stereo not given),?,48.2*,117.7*,-3.7%,-19.0%
O=C(OCc1nc2ccccc2s1)c1cnccn1,3.9%,32.2*,93.1*,-61.8%,-14.4%
Cc1cccc(NC(=O)c2sccc2-n2cccc2)c1C,-5.2%,-1.0,-3.1,-47.0%,5.1%
Cc1c(OCC(=O)NCC(O)c2ccccc2)ccc2c3c(c(=O)oc12)CCCC3 (stereo not given),-4.4%,-7.2,-8.4,9.4%,6.9%
C=CCC1(c2ccccc2)Oc2ccc(C)cc2-c2nc3cc(Cl)c(Cl)cc3nc21 (stereo not given),-4.5%[12.9 µM],·,·,·,·
COc1ccc(C(=O)c2ccccc2)cc1Br,·,15.4,0.9,-56.0%,-1.0%
CC(C)(C)C(=O)Nc1ccccc1C(=O)OCC(=O)c1ccc2c(c1)OCCO2,-3.3%,69.0*,77.6*,-12.9%,1.7%
Oc1ccccc1-c1csc(-c2ccccc2)n1,-2.5%,75.0*,158.5*,·,-19.5%
CCOC(=O)COc1ccc2c3c(c(=O)oc2c1C)CCC3,1.5%,14.8*,26.6,-6.8%,-7.4%
CCOC(=O)c1c(-c2ccccc2)nc2ccc(C)cn12,-4.3%,45.0*,123.0*,-177.6%,-20.5%
CC(=O)c1ccc(OC(C)c2nc3ccccc3s2)cc1 (stereo not given),11.4%,30.2*,74.6*,-46.6%,-4.9%
CCN1CCN(C(=O)/C=C/c2cccc(Cl)c2)CC1,3.7%,14.6*,23.5,13.5%,3.5%
COCC(=O)N1CCC(Oc2ccc(C(=O)N3CCN(C)C[C@@H]3C(C)C)cc2)CC1,0.9%,-2.0,1.8,4.3%,-8.8%
O=C(Nc1ccccc1)c1cc(S(=O)(=O)NCc2ccncc2)ccc1Cl,·,1.2,-3.0,-3.8%,-3.7%
SMILES,FBPA Giardia inh,CHX counter,Shiga toxin inh,NS1 inh,LmPK inh
CCOC(=O)c1ccc(N2Cc3ccccc3C2)cc1O,0.8%,46.2*,65.2*,-0.1%,-12.7%
COc1cc(N)ccc1NC(=O)c1cccs1,-18.5%,13.2*,6.0,13.9%,3.6%
Cc1cc(C(=O)NCCc2ccc(S(N)(=O)=O)cc2)c(C)o1,4.2%,-5.7,-16.1,-3.6%,-0.3%
CC(/C=N\NC(=O)Cn1cncn1)=C/c1ccc(C(C)C)cc1,0.3%,24.2*,80.8*,-0.4%,3.1%
OCC1CCCN(Cc2cn(Cc3ccccc3)nc2-c2cc3ccccc3o2)C1 (stereo not given),3.3%,-2.0,9.2,-0.8%,0.3%
Cc1cc(C)c2c(c1)c1nnc(SCCN3CCCCC3)nc1n2C,-3.5%,1.0,-4.9,-1.6%,-1.1%
CCOC(=O)c1csc(NC(=O)c2cccs2)n1,-9.0%,33.0*,102.8*,-10.0%,6.7%
